Active and inactive are the calls of the source. How the source made its calls: active means hit-call score of the fitted dose curve at least 0.9, where 1 is the maximum; inactive means score below 0.9.
The molecules below were run on Urokinase-type plasminogen activator receptor (uPAR), PLAUR (gene 5329) (assay: BSK_BE3C_uPAR: BioMAP Diversity Plus: BE3C Assay for Urokinase-type plasminogen activator receptor (uPAR) Biomarker Activity (AID 2283039;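 on outcome: uPAR protein level measured by ELISA on the cells; cells exposed to compound for one day before measurement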)). Settings: primary human bronchial epithelial cells; actives raise or lower the signal.
Summary of the method: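 Primary human bronchial epithelial cells were dosed with chemical and harvested 24 h later; uPAR was quantified by ELISA. Activity was fitted bidirectionally against DMSO as negative control and baseline.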

SMILES | outcome | AC50
CCC(C)(CC)c1cc(NC(=O)c2c(OC)cccc2OC)on1 | inactive | 
Nn1cnnc1 | inactive | 
CCCCCCCCOC(=O)c1ccccc1C(=O)OCCCCCCCC | inactive | 
Clc1ccc(Cl)cc1 | inactive | 
Cc1ccccc1O | inactive | 
Cc1cc(-c2ccc(N)c(C)c2)ccc1N | inactive | 
CC#Cc1cc(C)nc(Nc2ccccc2)n1 | inactive | 
CO/C=C(/C(=O)OC)c1ccccc1COc1cccc(C(F)(F)F)n1 | inactive | 
ClC1=C(Cl)[C@]2(Cl)[C@@H]3[C@@H](Cl)[C@H]4O[C@H]4[C@@H]3C1(Cl)C2(Cl)Cl | inactive | 
C=CC(=O)NCNC(=O)C=C | inactive | 
CCCCCCCCCc1ccc(O)cc1 |  | 15.7 µM (active)
N#Cc1ccc(N(CC(N)=O)CC(F)(F)F)cc1C(F)(F)F | inactive | 
CCC(C)(c1ccc(O)cc1)c1ccc(O)cc1 | inactive | 
O=C(N[C@H]1CN2CCC1CC2)c1cc2ccoc2cn1 | inactive | 
ClC1=C(Cl)[C@]2(Cl)[C@@H]3[C@@H]4C[C@@H]([C@H]5O[C@@H]45)[C@@H]3[C@@]1(Cl)C2(Cl)Cl | inactive | 
O=C(NC(=O)c1cc(F)c(F)cc1Cl)Nc1cc(F)ccc1N1CCC(C(=O)O)CC1 | inactive | 
O=S(=O)(O)C(F)(F)C(F)(F)C(F)(F)C(F)(F)C(F)(F)C(F)(F)F | inactive | 

SMILES | outcome | AC50
C1CC2OC2CC1C1CO1 (stereo not drawn) | inactive | 
ClC1=C(Cl)[C@]2(Cl)[C@@H]3[C@H]4C[C@H]([C@@H]5O[C@H]45)[C@@H]3[C@@]1(Cl)C2(Cl)Cl | inactive | 
C[C@]12CCC(=O)C=C1CC[C@@H]1[C@@H]2CC[C@]2(C)C(=O)CC[C@@H]12 | inactive | 
CCC(C)c1cc([N+](=O)[O-])cc([N+](=O)[O-])c1O (stereo not drawn) | inactive | 
CCC(=O)O[C@H]1CC[C@H]2[C@@H]3CCC4=CC(=O)CC[C@]4(C)[C@H]3CC[C@]12C | inactive | 
Clc1ccc(C(Cl)(Cl)Cl)cc1 | inactive | 
Oc1ccc(Cl)cc1Cl | inactive | 
C[C@]12CCC(=O)C=C1CC[C@@H]1[C@@H]2CC[C@@]2(C)[C@H]1CC[C@]2(C)O | inactive | 
CC(C)C(=O)OCC(C)(C)C(OC(=O)C(C)C)C(C)C (stereo not drawn) | inactive | 
O=NN(c1ccccc1)c1ccccc1 | inactive | 
Oc1ccc(C(c2ccc(O)cc2)(C(F)(F)F)C(F)(F)F)cc1 |  | 38.1 µM (active)
CCCCCCOC(=O)c1ccccc1C(=O)OCCCCCC | inactive | 
Sc1ccccc1 | inactive | 
Clc1ccc(C(c2ccccc2Cl)C(Cl)(Cl)Cl)cc1 (stereo not drawn) | inactive | 
c1cc2ccc3cccc4ccc(c1)c2c34 | inactive | 
CCCN(CCC)N=O | inactive | 
